A short description of test [1]: Cell Viability - LYMP2-011 (AID 969; active means well fitted curve in the direction sought with a large enough effect; inconclusive means small, poorly fitted or top-dose-only effect, or another doubt; inactive means no such curve, though single readings can be large; an effect the other way counts as inactive or inconclusive;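 further: cells exposed to compound for 24 hours; nearly all actives have a fitted effect of over 60% in size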; further: potency means the concentration at half of the fitted maximal effect). An outline of the steps: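 Luminescent ATP read-out (CellTiter-Glo, 30 min RT) after 24 hr compound exposure at 37 C in human lymphoblastoid cells, 2500 cells/well. Decreasing ATP indicates cytotoxicity; AC50 from standard Hill fit.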
Test [2] addresses Estrogen receptor (Homo sapiens) (UniProt P03372). In words: qHTS assay for small molecule antagonists of estrogen receptor alpha signaling (AID 588513; active means well fitted curve in the direction sought with a large enough effect in the signal ratio, with a control signal flat, not every such curve was filed as active; inconclusive means small, poorly fitted or top-dose-only effect, or effect the other way, or a change in a side signal; inactive means no such curve, though single readings can be large or run the other way; the % refers to the signal ratio; further: potency means the concentration at half of the fitted maximal effect). The essentials:
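Fluorescence from CCF4 substrate after 2 h at room temperature gave reporter activity; cells had been exposed to compound and 0.5nM 17-beta-estradiol for 18 h at 37 C. Hill-equation fitting yielded IC50 and maximal response.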
For orientation: Quantitative high-throughput screening tests each substance at several concentrations.

For test [3] the target is unchanged. In words: qHTS assay for small molecule agonists of estrogen receptor alpha signaling (AID 588514).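 Further: 0% = vehicle only and 100% = reference agonist; nearly all actives have a fitted effect of over 70% in size.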 The essentials:
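Read-out: CCF4 fluorescence from a beta-lactamase reporter in ER-alpha-UAS-bla HEK 293 cells after 18 hrs of compound exposure at 37 C. Normalized to 20 nM 17-beta-estradiol (100%) and DMSO (0%).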

Test [4] concerns the target Bile acid receptor (Homo sapiens) (UniProt Q96RI1). In words: qHTS assay for small molecule agonists of farnesoid X receptor signaling (AID 588527).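 Further: 0% = vehicle basal and 100% = reference agonist.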 The conditions noted are these: HEK293T FXR-UAS-bla, beta-lactamase ratio, 16 h; stronger effect = higher value. An outline of the steps: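 Agonist-mode beta-lactamase reporter in GeneBLAzer FXR-UAS-bla HEK293T cells, titration up to 92 uM, 16 h exposure at 37 C, CCF4 fluorescence. Response scaled to DMSO (0%) and 100 uM chenodeoxycholic acid (100%), then Hill-fitted for EC50 and efficacy.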

Test [5] has as its target Peroxisome proliferator-activated receptor delta (Homo sapiens) (UniProt Q03181). In words: qHTS assay for small molecule agonists of peroxisome proliferator-activated receptor delta signaling (AID 588534).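 Further: 0% = DMSO basal wells and 100% = positive control agonist at 10 µM.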 An outline of the steps:
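Titration series tested in agonist mode on beta-lactamase reporter cells; 18 hrs at 37 C after a 5 hr pre-incubation. Readout: CCF4 fluorescence, 2 hrs RT. Hill equation gives EC50 and maximal response.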

Test [6] deals with Peroxisome proliferator-activated receptor gamma (Homo sapiens) (UniProt P37231). In words: qHTS assay for small molecule agonists of peroxisome proliferator-activated receptor gamma signaling (AID 588536; active means well fitted curve in the direction sought with a large enough effect in the signal ratio, with a control signal flat, not every such curve was filed as active; inconclusive means small, poorly fitted or top-dose-only effect, or effect the other way, or a change in a side signal; inactive means no such curve, though single readings can be large or run the other way; the % refers to the signal ratio;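 further: 0% = DMSO basal wells and 100% = rosiglitazone at 2 µM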). The essentials:
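This is an agonist-mode beta-lactamase reporter assay in HEK293 PPAR-gamma-UAS-bla cells with 1% charcoal/dextran FBS. Compound titrations ran 16 h at 37 C before CCF4 detection. EC50 and efficacy are Hill fits scaled to 2 uM rosiglitazone (100%) and DMSO basal.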

The nature of test [7]: qHTS assay for small molecule agonists of the antioxidant response element (ARE) signaling pathway (AID 651741; active means well fitted activation curve with a large enough effect in the signal ratio; inconclusive means small, poorly fitted or top-dose-only effect, or effect the other way, or a change in a side signal; the % refers to the signal ratio; further: potency means the concentration at half of the fitted maximal effect; on activation: % of control where 0% means no effect). An outline of the steps:
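HepG2 ARE-bla reporter cells, 2,000/well; 5 h settle at 37 C/5% CO2; compound pin transfer (23 nL, DMSO); 16 h at 37 C; LiveBLAzer B/G FRET substrate, 2 h RT; fluorescence intensity read.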

A short description of test [8]: qHTS assay for small molecule activators of the nuclear factor-kappa B (NF-kB) signaling pathway (AID 651749; active means well fitted activation curve with a large enough effect in the signal ratio; inconclusive means small, poorly fitted or top-dose-only effect, or a change in a side signal; the % refers to the signal ratio; further: % of control where 0% means no effect). Particulars: NF-kB-bla ME-180 cells, beta-lactamase FRET ratio, 16 h; stronger effect = higher value. An outline of the steps:
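NF-kB-bla ME-180 cells, 2,000/well; 23 nL compound or DMSO pinned; 16 hr, 37C/5% CO2; beta-lactamase FRET read-out.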

A short description of test [9]: Cell Viability - BJ (AID 421).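 Further: potency means the concentration at half of the fitted maximal effect; cells exposed to compound for 40 hours at 37 °C before readout.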 Particulars: BJ fibroblast viability, qHTS. An outline of the steps: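 Cytotoxicity as drop in intracellular ATP (CellTiter-Glo, 20 min RT) after 40 hr compound exposure of BJ fibroblasts at 37 °C. Titrations scaled between DMSO and 100 uM tamoxifen, Hill-fitted for AC50.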
Test [10] is described as follows: Cellular Toxicity (caspase-3) Mesangial (AID 660; active means well fitted curve in the direction sought with a large enough effect; inconclusive means small, poorly fitted or top-dose-only effect, or another doubt; inactive means no such curve, though single readings can be large; an effect the other way counts as inactive or inconclusive;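 further: combined caspase 3 and 7 activity read by Caspase-Glo luminescence; cells exposed to compound for 16 h before the caspase read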). The essentials:
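Luminescent Caspase-Glo 3/7 readout (aminoluciferin substrate cleavage, 20 min RT) after 16 h compound exposure at 37 °C of normal human mesangial cells. Signal increase normalized between DMSO basal and 100 uM tamoxifen; Hill-equation AC50.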

Test [11] in a line: Cell Viability - LYMP2-025 (AID 976; active means well fitted curve in the direction sought with a large enough effect; inconclusive means small, poorly fitted or top-dose-only effect, or another doubt; inactive means no such curve, though single readings can be large; an effect the other way counts as inactive or inconclusive;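 further: plate controls were DMSO only for no effect and tetraoctylammonium bromide control for full effect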). The essentials:
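CellTiter-Glo luminescence (cellular ATP) after 24 h compound exposure at 37 C; LYMP2-025 human lymphoblastoid cells, 2500/well, complete medium. Tetraoctylammonium bromide positive control. AC50 by Hill equation fit of qHTS concentration-response.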

The nature of test [12]: Cell Viability - Hek293 (AID 427;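 active means compounds whose dose-response curve shows a full or clear partial loss of cell viability, called from curve shape rather than a numeric limit; inconclusive means weak partial curves or an effect only at the top dose; inactive means no dose-dependent loss of viability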;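 further: potency means the concentration at half of the fitted maximal effect; cells exposed to compound for 40 hours at 37 °C before reading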). The conditions noted are these: qHTS. The essentials:
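Luminescent ATP content (CellTiter-Glo, 20 min at room temperature) was measured after a 40 hr, 37 °C compound exposure of HEK293 cells. AC50 values came from Hill-equation fits of qHTS concentration-response data normalized to DMSO and 100 uM tamoxifen.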

A short description of test [13]: Cell Viability - MRC5 (AID 434).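 Further: potency means the concentration at half of the fitted maximal effect; cells exposed to compound for 40 hours at 37 °C; potency reflects cytotoxicity seen as loss of intracellular ATP.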 Particulars: MRC5 lung fibroblast viability, qHTS. An outline of the steps: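 ATP luminescence read-out (CellTiter-Glo, 20 min RT) after 40 hr, 37 °C compound exposure of 1500 MRC5 cells/well. Data normalized to DMSO (basal) and 100 uM tamoxifen (100% inhibition); AC50 from standard Hill equation.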
Test [14] addresses Glucocorticoid receptor (Homo sapiens) (UniProt P04150). In words: qHTS assay for small molecule agonists of glucocorticoid receptor signaling (AID 588532; active means well fitted curve in the direction sought with a large enough effect in the signal ratio, with a control signal flat; inconclusive means small, poorly fitted or top-dose-only effect, or a change in a side signal; inactive means no such curve, though single readings can be large or run the other way; the % refers to the signal ratio;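 further: 100% = dexamethasone at 0.1 µM and 0% = DMSO only wells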). The conditions noted are these: HeLa MMTV-bla, beta-lactamase ratio, agonist, 18 h; stronger effect = higher value; percent of dexamethasone control, DMSO zero. An outline of the steps: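 HeLa GRE-bla reporter cells; 18 h compound exposure at 37 C; 2 h CCF4 loading at room temperature; fluorescence at 460 and 530 nm; EC50 by Hill equation.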

The target is the same in test [15]. In words: qHTS assay for small molecule antagonists of glucocorticoid receptor signaling (AID 588533; active means well fitted inhibition curve with a large enough effect in the signal ratio, with a control signal flat, not every such curve was filed as active; inconclusive means small, poorly fitted or top-dose-only effect, or effect the other way, or a change in a side signal; the % refers to the signal ratio; further: on the % scale 0 is the no-effect control and ±100 the full control effect). An outline of the steps:
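Antagonist-mode qHTS: compound titrations added to GRE-bla HeLa cells, then dexamethasone 2 nM final; 18 h, 37 C. CCF4 FRET fluorescence normalized to dexamethasone and DMSO; IC50 from Hill fit.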

Test [16] concerns the target Peroxisome proliferator-activated receptor gamma (Homo sapiens) (UniProt P37231). In words: qHTS assay for small molecule antagonists of peroxisome proliferator-activated receptor gamma signaling (AID 588537; active means well fitted inhibition curve with a large enough effect in the signal ratio, with a control signal flat, not every such curve was filed as active; inconclusive means small, poorly fitted or top-dose-only effect, or effect the other way, or a change in a side signal; the % refers to the signal ratio;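 further: reporter cells co-stimulated with 50 nM rosiglitazone agonist during compound treatment; % of control where 0% means no effect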). An outline of the steps: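 Read-out: CCF4 fluorescence (ex 405, em 460/530 nm) after 2 h at RT. Cells were HEK293 carrying a UAS-bla reporter and treated 16 h at 37 C with compound plus rosiglitazone (50 nM final). Normalized to rosiglitazone and DMSO.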

Test [17] can be described thus: Cell Viability - NIH 3T3 (AID 541; active means well fitted curve in the direction sought with a large enough effect; inconclusive means small, poorly fitted or top-dose-only effect, or another doubt; inactive means no such curve, though single readings can be large; an effect the other way counts as inactive or inconclusive;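 further: cells exposed to compound for 40 hours; plate controls were DMSO alone for no effect and tamoxifen positive control for full effect; nearly all actives have a fitted effect of over 25% in size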). Particulars: NIH 3T3 cell viability, qHTS; activity change, negative = cytotoxicity: at 92.2 µM (top of the series). An outline of the steps: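 qHTS format; 40 hr compound exposure, 37 °C; CellTiter-Glo luminescence (cellular ATP) read-out after 20 min at RT. Decrease in ATP = cytotoxicity; AC50 from standard Hill fit.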
Test [18] in a line: Cell Viability - H-4-II-E (AID 543; active means well fitted curve in the direction sought with a large enough effect; inconclusive means small, poorly fitted or top-dose-only effect, or another doubt; inactive means no such curve, though single readings can be large; an effect the other way counts as inactive or inconclusive;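 further: cells exposed to compound for 40 hours; on the % scale 0 is the no-effect control and ±100 the full control effect; nearly all actives have a fitted effect of over 35% in size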). The essentials:
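qHTS, rat hepatoma H-4-II-E, 1500 cells/well; 40 hr compound exposure, 37 °C; CellTiter-Glo ATP luminescence after 20 min RT; AC50 by standard Hill fit.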

Test [19] can be described thus: qHTS assay for small molecule antagonists of peroxisome proliferator-activated receptor delta signaling (AID 588535; active means well fitted inhibition curve with a large enough effect in the signal ratio, with a control signal flat, not every such curve was filed as active; inconclusive means small, poorly fitted or top-dose-only effect, or effect the other way, or a change in a side signal; inactive means no such curve, though single readings can be large or run the other way; the % refers to the signal ratio;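 on max response: cells co-treated with a PPAR-delta agonist as stimulator during compound exposure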). The conditions noted are these: HEK293T PPARd-UAS-bla, beta-lactamase FRET ratio, 18 h; 460 nm channel. An outline of the steps:
(§1)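 Beta-lactamase reporter read-out (405 nm excitation, 460/530 nm emission) after CCF4 loading for 2 hrs at RT. HEK293T PPAR-delta-UAS-bla cells, 2% charcoal/dextran FBS, compounds for 18 hrs at 37 C. Hill fit gave IC50 and efficacy.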

The target in test [20] is Peroxisome proliferator-activated receptor delta (Homo sapiens) (UniProt Q03181). The test is described as above. The essentials:
as §1

Where “and” joins values, the source holds several entries; their conditions need not be identical. Equal entries are not always repeated. Calls of active or inactive are those of the source. Unless noted, the call rests on the fitted dose curve.

Glucocorticoid receptor (Homo sapiens), sequence (P04150 whole entry, looked up): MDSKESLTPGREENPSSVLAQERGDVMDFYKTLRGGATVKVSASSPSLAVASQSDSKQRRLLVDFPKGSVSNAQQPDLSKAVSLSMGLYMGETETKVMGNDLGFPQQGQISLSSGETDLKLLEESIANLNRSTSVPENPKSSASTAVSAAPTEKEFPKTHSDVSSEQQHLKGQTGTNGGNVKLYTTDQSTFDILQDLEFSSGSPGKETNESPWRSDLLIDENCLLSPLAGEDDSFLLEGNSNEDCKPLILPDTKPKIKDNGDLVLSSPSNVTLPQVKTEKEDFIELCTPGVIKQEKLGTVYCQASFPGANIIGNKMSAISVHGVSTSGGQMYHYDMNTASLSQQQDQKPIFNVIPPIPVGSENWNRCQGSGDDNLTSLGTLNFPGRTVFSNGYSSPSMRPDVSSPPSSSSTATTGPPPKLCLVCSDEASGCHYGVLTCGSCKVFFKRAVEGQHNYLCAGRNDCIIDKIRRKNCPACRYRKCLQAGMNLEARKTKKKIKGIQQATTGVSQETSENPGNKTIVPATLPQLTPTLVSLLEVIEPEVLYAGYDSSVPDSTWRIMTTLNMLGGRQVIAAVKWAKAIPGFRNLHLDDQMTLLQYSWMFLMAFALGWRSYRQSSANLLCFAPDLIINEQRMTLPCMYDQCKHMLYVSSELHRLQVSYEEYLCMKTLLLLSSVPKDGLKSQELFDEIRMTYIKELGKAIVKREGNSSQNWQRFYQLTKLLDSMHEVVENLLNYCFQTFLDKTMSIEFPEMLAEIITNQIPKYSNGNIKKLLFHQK
Peroxisome proliferator-activated receptor gamma (Homo sapiens), sequence (P37231 whole entry, looked up): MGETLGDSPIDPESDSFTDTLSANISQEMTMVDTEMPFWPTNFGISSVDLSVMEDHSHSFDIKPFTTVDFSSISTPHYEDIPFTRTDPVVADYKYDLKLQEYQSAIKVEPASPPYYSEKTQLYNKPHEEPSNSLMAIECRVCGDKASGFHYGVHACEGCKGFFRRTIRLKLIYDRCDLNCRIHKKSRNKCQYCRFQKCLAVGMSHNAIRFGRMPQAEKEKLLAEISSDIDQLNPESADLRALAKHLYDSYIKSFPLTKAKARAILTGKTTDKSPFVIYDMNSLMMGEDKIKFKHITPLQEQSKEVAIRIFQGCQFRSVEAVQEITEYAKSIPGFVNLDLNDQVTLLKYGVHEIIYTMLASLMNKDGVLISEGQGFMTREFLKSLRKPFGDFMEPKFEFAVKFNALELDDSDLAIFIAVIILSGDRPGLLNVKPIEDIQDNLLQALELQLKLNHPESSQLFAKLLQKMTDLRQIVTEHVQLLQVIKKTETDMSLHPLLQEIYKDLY
Bile acid receptor (Homo sapiens), sequence (Q96RI1 whole entry, looked up): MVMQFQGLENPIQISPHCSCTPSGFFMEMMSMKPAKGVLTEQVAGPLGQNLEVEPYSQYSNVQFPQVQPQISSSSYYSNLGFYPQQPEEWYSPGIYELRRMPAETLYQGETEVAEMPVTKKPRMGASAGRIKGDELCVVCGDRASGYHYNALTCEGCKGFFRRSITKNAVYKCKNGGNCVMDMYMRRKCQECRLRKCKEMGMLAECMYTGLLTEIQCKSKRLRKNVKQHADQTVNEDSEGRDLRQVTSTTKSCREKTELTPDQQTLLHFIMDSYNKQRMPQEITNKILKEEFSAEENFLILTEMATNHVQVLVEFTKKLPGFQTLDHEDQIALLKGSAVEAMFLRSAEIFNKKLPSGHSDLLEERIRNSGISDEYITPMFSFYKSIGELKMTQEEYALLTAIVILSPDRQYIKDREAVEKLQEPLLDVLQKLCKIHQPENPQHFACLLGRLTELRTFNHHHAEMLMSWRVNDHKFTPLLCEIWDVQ
Peroxisome proliferator-activated receptor delta (Homo sapiens), sequence (Q03181 whole entry, looked up): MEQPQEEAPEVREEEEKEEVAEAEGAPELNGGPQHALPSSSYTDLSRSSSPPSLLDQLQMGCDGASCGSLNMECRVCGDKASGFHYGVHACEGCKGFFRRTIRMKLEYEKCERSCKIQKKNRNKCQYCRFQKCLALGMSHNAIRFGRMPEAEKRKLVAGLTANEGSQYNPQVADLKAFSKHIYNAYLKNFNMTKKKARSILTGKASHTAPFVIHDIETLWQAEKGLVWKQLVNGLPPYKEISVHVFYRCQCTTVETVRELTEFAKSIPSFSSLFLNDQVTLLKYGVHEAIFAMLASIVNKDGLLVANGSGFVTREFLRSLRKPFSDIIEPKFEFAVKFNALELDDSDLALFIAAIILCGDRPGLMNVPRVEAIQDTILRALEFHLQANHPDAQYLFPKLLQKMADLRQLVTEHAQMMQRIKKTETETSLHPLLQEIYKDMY
Estrogen receptor (Homo sapiens), sequence (P03372 whole entry, looked up): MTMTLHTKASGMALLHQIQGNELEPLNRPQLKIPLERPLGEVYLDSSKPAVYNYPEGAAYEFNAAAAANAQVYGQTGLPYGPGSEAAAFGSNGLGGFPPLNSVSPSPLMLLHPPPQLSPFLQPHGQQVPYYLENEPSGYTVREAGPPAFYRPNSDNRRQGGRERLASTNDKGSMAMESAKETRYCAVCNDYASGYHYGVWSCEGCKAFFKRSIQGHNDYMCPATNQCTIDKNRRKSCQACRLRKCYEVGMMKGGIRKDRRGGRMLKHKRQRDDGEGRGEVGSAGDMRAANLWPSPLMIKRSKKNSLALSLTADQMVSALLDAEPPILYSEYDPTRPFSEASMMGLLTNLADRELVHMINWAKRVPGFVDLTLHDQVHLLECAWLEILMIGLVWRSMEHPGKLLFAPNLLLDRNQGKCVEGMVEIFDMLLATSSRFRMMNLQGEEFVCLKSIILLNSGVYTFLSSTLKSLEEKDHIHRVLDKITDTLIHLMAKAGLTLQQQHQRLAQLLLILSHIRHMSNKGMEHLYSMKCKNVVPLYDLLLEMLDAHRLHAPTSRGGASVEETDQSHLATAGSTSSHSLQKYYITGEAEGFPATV

Consider `BrCC(Br)(Br)Br`, for which the Potency is 39.8 µM (active) in [1] and 29.8 µM (active) in test [7]. Besides, the Potency entry in test [2] and in test [3] was “inactive” throughout. The activation in [4] was -2.57% (inactive); in [8] it was 0.84% (inactive). In addition, the compound was called inactive in [5] and in test [6].
Consider `COP(=S)(OC)SCn1nnc2ccccc2c1=O`, for which the Potency in [9] was > 92 µM (inactive); in test [2] it was 31.6 µM [inconclusive] (active). The result in test [10], in test [5] and in test [6] was inactive. In addition, the Potency entry in [1], in [11] and in [3] was “inactive” each time.
With `CN(C)c1ccc(N(C)C)cc1`, the Potency in [9] is > 92 µM (inactive); in test [12], > 92 µM (inactive); in [13], > 92 µM (inactive); in test [7], 42.2 µM (active). Further, the compound was classed as inactive in test [10], in [15] and in [6]. Also, the Potency result in test [11], in [2], in test [3] and in [16] was “inactive” throughout. In addition, the activation in test [14] is 1.15% (inactive); in [8], 0.946% (inactive).
Consider `CC[N+](=O)[O-]`, for which the Potency in test [9], in [12] and in [13] was > 92 µM (inactive) each time. Moreover, the Potency entry in test [17], in test [18], in test [1], in [11], in test [16] and in test [7] was “inactive” each time. In addition, the compound was called inactive in [10], in test [15] and in [5]. Also, the activation in [14] is 5.8% (inactive); in [8], 1.19% (inactive).
In the case of `Oc1cc(Cl)cc(Cl)c1`, the Potency in test [9] and in test [13] was > 92 µM (inactive) throughout. The Potency result in [17], in test [18], in test [11], in test [2] and in test [16] was “inactive” each time. Moreover, the call in test [10], in test [15], in test [5] and in test [6] was inactive. Further, the activation was 6.41% (inactive) in test [14] and 0.715% (inactive) in test [8].
On to `Nc1ccc(Cc2ccc(N)cc2)cc1`, for which the Potency in [9], in test [12] and in [13] was > 92 µM (inactive) in each case. Moreover, the Potency entry in test [18], in test [1], in test [11] and in [16] was “inactive” each time. Moreover, the outcome in test [10], in test [15], in [5] and in test [20] was inactive. Besides, the activation in [4] was -2.78% (inactive) and 3.63% (inactive); in [14], 1.44% (inactive) and -0.448% (inactive); in [8], -0.031% (inactive) and 0.544% (inactive). Also, the max response in [19] was 34.2% and -15.9%.
`CC(C)CON=O`: the Potency in [9], in test [12] and in test [13] was > 92 µM (inactive) throughout. For the same compound, the Potency entry in [17], in [1], in [2] and in test [3] was “inactive” throughout. For the same compound, the activation in test [14] is 2.25% (inactive). Also, the call in [15], in [5], in test [20] and in [6] was inactive. For the same compound, the max response in test [19] was -5.59%.
As for `O=C(O)CBr`, the Potency in test [9] and in test [13] was > 92 µM (inactive) each time. For the same compound, the Potency entry in test [17], in [18], in test [1], in test [11] and in test [16] was “inactive” in each case. The call in test [10], in test [5], in test [20] and in [6] was inactive. The max response in test [19] was -19.5%. Further, the activation in [8] was -0.961% (inactive).

Values taken from PubChem BioAssay (NCATS).
